From PubChem BioAssay (EPA / NIEHS)
Active and inactive are the calls of the source. How the source made its calls: active means hit-call score of the fitted dose curve at least 0.9, where 1 is the maximum; inactive means score below 0.9.

Columns and labels:
Settings in all cases: mRNA level, 48 h; actives raise or lower the signal
CYP3A5 (gene 1577) = assay: LTEA_HepaRG_CYP3A5: Life Technologies and Expression Analysis (LTEA) Assay for CYP3A5 using HepaRG (AID 2283493)
How it was run: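 Readout was CYP3A5 mRNA by qRT-PCR. HepaRG cultures were exposed for 48 h in serum-free induction medium to chemicals at up to 100 uM, and responses were fitted in both directions relative to DMSO vehicle.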

[1] = read-out: Fatty Acid-Binding Protein 1 (FABP1), FABP1 (gene 2168); assay: LTEA_HepaRG_FABP1: Life Technologies and Expression Analysis (LTEA) Assay for Fatty Acid-Binding Protein 1 (FABP1) using HepaRG (AID 2283494)
How it was run: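 Values reflect bidirectional concentration-response fitting of FABP1 mRNA change against 0.5% DMSO controls. Human HepaRG cultures received eight half-log doses (top 100 uM) for 48 h; expression quantified by TaqMan qRT-PCR with housekeeping-gene normalization.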

[2] = read-out: Cytochrome P450 4A22 (Homo sapiens) (UniProt Q5TCH4); assay: LTEA_HepaRG_CYP4A22: Life Technologies and Expression Analysis (LTEA) Assay for Cytochrome P450 4A22 (CYP4A22) using HepaRG (AID 2283495)
How it was run: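 Gene expression measured by qRT-PCR against three housekeeping genes (ACTB, GAPDH, POLR2A), with gain or loss fitted relative to 0.5% DMSO vehicle. HepaRG cultures received 48 h chemical treatment, top concentration 100 uM, half-log steps, duplicate wells.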

[3] = read-out: Cytochrome P450 7A1 (Homo sapiens) (UniProt P22680); assay: LTEA_HepaRG_CYP7A1: Life Technologies and Expression Analysis (LTEA) Assay for Cytochrome P450 7A1 (CYP7A1) using HepaRG (AID 2283496)
How it was run: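 Using 0.5% DMSO as vehicle and baseline, chemicals were tested in duplicate over an 8-point range from 100 uM on HepaRG cells for 48 h; qRT-PCR signals were normalised to ACTB, GAPDH and POLR2A.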

[4] = read-out: Glutathione S-Transferase (GSTA2), GSTA2 (gene 2939); assay: LTEA_HepaRG_GSTA2: Life Technologies and Expression Analysis (LTEA) Assay for Glutathione S-Transferase (GSTA2) using HepaRG (AID 2283497)
How it was run: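 Oxidative-stress marker GSTA2 is quantified by TaqMan qRT-PCR in HepaRG cultures treated 48 h across an eight-point range to 100 uM. Expression is normalized to endogenous controls and compared with 0.5% DMSO vehicle.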

[5] = read-out: Glutamate-cysteine ligase catalytic (GCLC), GCLC (gene 2729); assay: LTEA_HepaRG_GCLC: Life Technologies and Expression Analysis (LTEA) Assay for Glutamate-cysteine ligase catalytic (GCLC) using HepaRG (AID 2283498)
How it was run: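 Oxidative-stress marker GCLC is measured as mRNA change in human HepaRG liver cells after 48 h chemical treatment in 0.5% DMSO, eight concentrations from 100 uM. Activity is fitted bidirectionally against vehicle.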

[6] = read-out: growth arrest and DNA damage 45 (GADD45G), GADD45G (gene 10912); assay: LTEA_HepaRG_GADD45G: Life Technologies and Expression Analysis (LTEA) Assay for growth arrest and DNA damage 45 (GADD45G) using HepaRG (AID 2283499)
How it was run: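 GADD45G transcript level by qRT-PCR (housekeeping-normalized: ACTB, GAPDH, POLR2A) after 48 h chemical treatment of a single HepaRG lot in serum-free induction medium; eight-point half-log series up to 100 uM in 0.5% DMSO, duplicates, up- or down-regulation scored.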

[7] = read-out: Glutamate-cysteine ligase regulatory (GCLM), GCLM (gene 2730); assay: LTEA_HepaRG_GCLM: Life Technologies and Expression Analysis (LTEA) Assay for Glutamate-cysteine ligase regulatory (GCLM) using HepaRG (AID 2283500)
How it was run: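 In this multiplexed HepaRG gene-expression assay, GCLM mRNA change after 48 h treatment (8 concentrations, max 100 uM) was scored against DMSO by bidirectional curve fitting.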

[8] = read-out: Glutathione S-transferase M3 (GSTM3), GSTM3 (gene 2947); assay: LTEA_HepaRG_GSTM3: Life Technologies and Expression Analysis (LTEA) Assay for Glutathione S-transferase M3 (GSTM3) using HepaRG (AID 2283501)
How it was run: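 GSTM3 transcript levels came from Fluidigm TaqMan qRT-PCR normalized to three housekeeping genes, fitted in both directions against DMSO. HepaRG cultures received chemicals for 48 h in serum-free induction medium (0.5% DMSO), 8 half-log concentrations up to 100 uM, duplicate.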

[9] = read-out: Heat shock 70 kDa protein 1 (HSPA1A), gene 3303; assay: LTEA_HepaRG_HSPA1A: Life Technologies and Expression Analysis (LTEA) Assay for Heat shock 70 kDa protein 1 (HSPA1A) using HepaRG (AID 2283502)
How it was run: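 An oxidative-stress marker readout: HepaRG cells treated 48 h in duplicate with an eight-point series (highest 100 uM) had HSPA1A mRNA quantified by TaqMan qRT-PCR. Activity was fitted in both directions using 0.5% DMSO as baseline.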

Measured: AC50

CC(=O)OCCC(C)C
inactive: all assays above

Cc1c(-c2cccnc2)c2ccccc2n1CCCCC(=O)O
inactive: all assays above

O=c1n(CC2CO2)c(=O)n(CC2CO2)c(=O)n1CC1CO1 (stereo unspecified)
inactive: all assays above

O=C(O)CCN(C1(C(=O)NO)CCCC1)S(=O)(=O)c1ccc(Oc2ccc(F)cc2)cc1
inactive: all assays above

CC(=O)OC[C@H]1O[C@@](COC(C)=O)(O[C@H]2O[C@H](COC(C)=O)[C@@H](OC(C)=O)[C@H](OC(C)=O)[C@H]2OC(C)=O)[C@@H](OC(C)=O)[C@@H]1OC(C)=O
inactive: all assays above

CCOC(=O)COc1ccc2c(c1)CC(NCC(O)c1cccc(Cl)c1)CC2 (stereo unspecified)
active: [1] 45.8 µM
inactive: all other assays above

C=CC(=C)CCC=C(C)C
inactive: all assays above

Cc1[nH]cnc1C[C@H]1CCc2c(C)c3ccccc3n2C1=O
active: [1] 17.1 µM | [2] 18.9 µM | [3] 22.6 µM | [4] 30.5 µM | [5] 29.7 µM | [6] 81.1 µM | [9] 56.9 µM
inactive: CYP3A5 (gene 1577) | [7] | [8]

CCOc1cccc(-n2cc(C(=O)N3CCN(c4cc(C(=O)O)c5ccccc5c4)CC3)nc2-c2ccc(C)cc2)c1
active: CYP3A5 (gene 1577) 80.5 µM | [1] 30.2 µM | [2] 29.8 µM | [3] 33.6 µM | [4] 32.3 µM | [5] 79.2 µM | [6] 13.1 µM | [7] 11.5 µM | [9] 86.5 µM
inactive: [8]

COCCOCCOCCOC
inactive: all assays above

COC(=O)CC(=O)OC
active: [1] 50 µM | [3] 50 µM
inactive: all other assays above

C1N2CN3CN1CN(C2)C3
inactive: all assays above

CCCCCCCCO
inactive: all assays above

CCOCCOCCOCCO
inactive: all assays above

Cn1cnc([N+](=O)[O-])c1Sc1ncnc2nc[nH]c12
active: [1] 27 µM | [2] 0.238 µM | [3] 2.09 µM | [4] 1.35 µM | [6] 1.11 µM
inactive: all other assays above

Cc1ccc(S(=O)(=O)O)cc1C
inactive: all assays above

C[C@](N)(Cc1ccc(O)c(O)c1)C(=O)O
inactive: all assays above

COC(=O)c1ccccc1O
inactive: all assays above

C1=CCCC=CCCC=CCC1
inactive: all assays above

CC(=O)c1ccc2c(c1)[C@H](NC(=O)c1ccc(F)cc1)[C@@H](O)C(C)(C)O2
inactive: all assays above

O=C(O)CC(O)C(=O)O (stereo unspecified)
inactive: all assays above

CNS(=O)(=O)c1cc(C(=O)N2CCC(CCN3C4CCC3CC(n3c(C)nc5ccccc53)C4)(c3cccc(F)c3)CC2)c(Cl)cc1F (stereo unspecified)
active: [1] 18.4 µM | [2] 22.7 µM | [3] 21.5 µM | [4] 31.8 µM | [6] 30.8 µM
inactive: all other assays above

COc1ccc(/C=C/S(=O)(=O)NC(=O)c2ccc(C)cc2Cl)cc1
active: [4] 80.8 µM
inactive: all other assays above

CCOC(=O)CC(CC(=O)OCC)(OC(C)=O)C(=O)OCC
inactive: all assays above

CC(C)CCCCCCOC(=O)c1ccc(C(=O)OCCCCCCC(C)C)c(C(=O)OCCCCCCC(C)C)c1
inactive: all assays above

COc1ccc2sc(C(=O)Nc3nnn[nH]3)c(OC(C)C)c2c1
inactive: CYP3A5 (gene 1577) | [5] | [7]
active: [1] 83.9 µM | [2] 1.17 µM | [3] 96.5 µM | [4] 50 µM | [6] 80.8 µM | [8] 76.2 µM | [9] 9.47 µM

CC(C)=CCCC(C)=CC=O
inactive: all assays above

Cc1ccc(N)cc1O
active: [1] 23.1 µM | [3] 24.4 µM
inactive: all other assays above

COCCOc1cc2cc(C(=O)NC3CCN(C(C)C)CC3)n(CC(=O)Nc3ccc(Cl)cn3)c2cn1
active: CYP3A5 (gene 1577) 15.9 µM | [1] 34.9 µM | [2] 76.7 µM | [3] 41.2 µM | [4] 45 µM | [6] 45 µM | [8] 45 µM
inactive: [5] | [7]

CC(C)c1cccc(C(C)C)c1N1C(=O)c2ccc(O)cc2C1=O
active: [1] 77.7 µM | [2] 72 µM | [3] 93.3 µM
inactive: all other assays above

CNCc1ccc(NC(=O)c2c[nH]c3c2C(=O)CCC3)cc1
not listed: [7]
inactive: all other assays above

CCCCCCc1ccc(O)cc1O
not listed: [7]
inactive: all other assays above

CCNc1ccccc1
not listed: [7]
inactive: all other assays above

CCN(C(=O)c1cc(C)cc(OC[C@H](C)Nc2ccncc2)c1)C(C)C
active: [1] 2.25 µM | [2] 33.8 µM | [3] 50.5 µM | [6] 33.8 µM
not listed: [7]
inactive: all other assays above

COC(=O)c1c(Cl)c(Cl)c(C(=O)OC)c(Cl)c1Cl
inactive: all assays above

CC/C(=C\C(=N/O)C(N)=O)C(C)[N+](=O)[O-] (stereo unspecified)
not listed: [7]
inactive: all other assays above

Cc1ccc(C)c(O)c1
inactive: all assays above

CCCC(=O)OCC
inactive: all assays above

Clc1nc(Cl)c(Cl)c(Cl)c1Cl
not listed: [7]
inactive: all other assays above

Nc1ccc(Nc2ccccc2)cc1
active: [1] 50 µM | [3] 50 µM
not listed: [7]
inactive: all other assays above

CC(C)CCCCCCCOC(=O)CCCCC(=O)OCCCCCCCC(C)C
not listed: [7]
inactive: all other assays above
